A selection: hits, their analogues and other compounds. The true share with any hit is near 7.2%.
Marburg entry inh – Marburg virus entry inhibition. actives 1.8% (n = 300,000). Marburg virus pseudotyped entry inhibition, cell reporter. Potency, µM (highest dose often 37.8 µM), for the others: at the top dose activity change, negative = inhibition, hits mostly inhibitors; calls by dose curve; tested in HEK293 cells
RE007 growth inh – less growth of the S. pombe RE007 Vpr strain; S. pombe RE007 Vpr strain, BacTiter-Glo ATP luminescence, 24 h; Potency, µM (highest dose often 92.2 µM), without a hit: at the highest dose activity change, negative = less growth, actives largely listed as inhibitors; actives 0.21% (n = 360,000); AID 651644; active means well fitted falling curve with a large enough effect; inconclusive means small, poorly fitted or top-dose-only effect; inactive means no such curve, though single readings can be large or run the other way; further: nearly all actives have a fitted effect of over 50% in size
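Fission yeast RE007 carrying one integrated HIV-1 vpr copy, seeded at OD 0.01 in PMG+AL medium with 23 nL pinned compound. Grown 24 h at 30 degrees; viability read by BacTiter-Glo luminescence after 5 min.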
FMDV antiviral – antivirals against foot and mouth disease virus; FMDV antiviral cell-based qHTS; Potency, µM (highest dose often 57.9 µM), without a hit: at the highest dose activity change, negative = inhibition, actives largely listed as inhibitors; actives 1.2% (n = 410,000); AID 1159524; calls by dose curve; tested in HEK293T cells; further: read-out not given here; nearly all actives have a fitted effect of over 45% in size
Sm TGR block – inhibitors of Schistosoma mansoni thioredoxin glutathione reductase | Q962Y6 | purified TGR, DTNB reduction, TNB absorbance 405 nm | Potency, µM (highest dose often 114 µM), without a hit: at the top dose activity change, negative = inhibition, most hits filed as inhibitors | actives 3% (n = 360,000); further: nearly all actives have a fitted effect of over 60% in size
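Kinetic colorimetric format: TGR-catalysed, NADPH-driven DTNB reduction monitored via TNB absorbance. Enzyme dispensed at 20 nM; compound exposure 15 min at room temperature before reaction start.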
HCV inh – blocks hepatitis C virus; Huh7.5.1 HCVcc-Cre infection, luciferase reporter, 44 h; Potency, µM (titrated, usually from 41.8 µM), for inactives: at the highest dose activity change, negative = inhibition, hits mostly inhibitors; AID 651820; actives 3.4% (n = 340,000)
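Cells seeded at 1,000/well and cultured 4 h, then compounds added followed by HCVcc-Cre virus (~0.5 moi). After 44 h further culture, luciferase substrate was added, plates held 15 min at room temperature, and luminescence read for 15 sec.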
Lassa entry inh – inhibitors of Lassa virus binding or cell entry; Lassa virus pseudotype entry inhibition, cell reporter; Potency, µM (titrated, usually from 37.9 µM), for inactives: top-dose activity change, negative = inhibition, usual class: inhibitors; actives 1.2% (n = 300,000); AID 540256; calls by dose curve; tested in HEK293 cells; further: nearly all actives have a fitted effect of over 50% in size
* = called active by the depositor; ? = inconclusive; / = not tested or not shown; ! = not active in a repeat; [ ] = another dose, or the depositor's remark. Unless noted, the call rests on the fitted dose curve; in most records, active means well fitted curve in the direction sought with a large enough effect; inconclusive means small, poorly fitted or top-dose-only effect, or another doubt; inactive means no such curve, though single readings can be large; an effect the other way counts as inactive or inconclusive. On the % scale 0 is the no-effect control and ±100 the full control effect; potency means the concentration at half of the fitted maximal effect.

SMILES	Marburg entry inh	RE007 growth inh	FMDV antiviral	Sm TGR block	HCV inh	Lassa entry inh
CCOC(=O)/C(=C/c1ccc(OC(F)F)cc1)C1=Nn2c(nnc2-c2ccc(Cl)cc2)SC1	?	14%	13µM*	/	?	?
Cc1cc(C)cc(-n2c3nc4ccccc4nc3c3c(=O)n(Cc4ccco4)cnc32)c1	?	30%	?	16µM*	?	-11%
O=C(O)c1ccc(NC2CC(=O)N(Cc3ccccc3)C2=O)cc1 (centres undefined)	/	-4%	6%	28µM*	13%	/
CCc1c(C)c2ccc(O)c(CN3CCN(c4ccc(F)cc4)CC3)c2oc1=O	1%[46.1 µM]	/	?	-3%	/	5%[46.1 µM]
O=S(=O)(NCCc1ccc(Cl)cc1)c1ccc(N2CCCCS2(=O)=O)cc1	/	/	5%	6%	/	-17%[46.1 µM]
COC[C@H]1OC(=O)c2coc3c2[C@@]1(C)C1=C(C3=O)C2CCC(=O)[C@@]2(C)C[C@H]1OC(C)=O (some centres undefined)	0.045µM*!	/	?	/	/	?
COc1cccc(-c2nc(CS(=O)CC(=O)NC3CCCCC3)c(C)o2)c1 (centres undefined)	/	7%	39%	18µM*	-4%	/
COc1cccc(C(=O)Nc2cc(NC(=O)c3cccs3)ccc2C)c1	/	2%	16%	-3%	-15%	/
COC(=O)Cc1ccc(NC(=S)N2CCN(c3ccccn3)CC2)cc1	/	-9%	-7%	-5%	-11%	/
COc1ccccc1N1CCN(C2CC(=O)N(c3cccc(Br)c3)C2=O)CC1 (centres undefined)	?	?	-3%	45µM*	15%	7%[46.1 µM]
Cc1oc(-c2cccs2)nc1CN1CC[C@@](O)(c2ccccc2)[C@H]2CCCC[C@@H]21	?	4%	-10%	-9%	?	-11%[46.1 µM]
CN(Cc1ccccc1)C(=O)CSc1nc2ccccc2n1Cc1ccccc1F	/	/	-18%	1%	/	?
Cc1ccsc1C(=O)C1CCCN(Cc2cnc(N3CCOCC3)s2)C1 (centres undefined)	?	-18%	25µM*	0%	?	?
CN(C)c1ccc(C(C(=O)NC2CCCC2)N(Cc2cccnc2)C(=O)c2snc(C(N)=O)c2N)cc1 (centres undefined)	18%[46.1 µM]	?	-12%	7%	-23%	?
CCc1ccc2[nH]c3nc(SCC(=O)NNC(=O)c4ccc(C(C)(C)C)cc4)nnc3c2c1	4.6µM*	-6%	-4%	-14%	?	?
O=C(CCS(=O)(=O)c1ccccc1)N1CCCc2ccccc21	/	-10%	19%	40µM*	16%	/
O=C(Cc1ccccc1)Nc1c(C(=O)N2CCN(c3ccc(F)cc3)CC2)oc2ccccc12	/	/	60%	10%	/	-24%[46.1 µM]
CCn1cc(C(=O)NCCCN(C)C)c(=O)c2cc(F)c(N3CCN(C)CC3)cc21	?	-4%	6%	-1%	-13%	-15%
COc1ccc(/C(N)=N/OC(=O)c2c(-c3ccccc3Cl)noc2C)cc1OC	?	-8%	0%	-2%	13µM*	?
CCCN(C(=O)c1cc2c(=O)[nH]c3ccc(C)cc3c2s1)c1ccc(CC)cc1	13%[46.1 µM]	/	-12%	6%	/	/
CCN(CC)CCCNc1nc2ccccc2c2nc(-c3ccncc3)nn12	7.9µM*	3%	-20%	9%	?	?
Cc1ccccc1NC(=O)CSc1nc(-c2cccs2)nc2cc(=O)[nH]n12	/	/	-13%	1%	/	-17%[46.1 µM]
COc1cccc(NC(=O)c2cnc(SCC(=O)N3CCOCC3)n(C)c2=O)c1	/	/	22µM*	-2%	/	8%[46.1 µM]
COc1ccccc1CNc1nc(-c2ccccc2OC)nc2ccccc12	/	/	-28%	/	/	/
Cc1ccc(S(=O)(=O)CC(=O)c2cc(C)c(OC(=O)N(C)C)c(C)c2)cc1	11%[46.1 µM]	10%	12%	-9%	?	?
SMILES	Marburg entry inh	RE007 growth inh	FMDV antiviral	Sm TGR block	HCV inh	Lassa entry inh
Oc1cncc(Cc2ccccc2)c1	0%	23%	1%	32µM*	32%	?
C/C(=N\NC(=O)c1ccc(N/N=C(\C)c2ccncc2)cc1)c1ccncc1	1µM*	-8%	-10%	-3%	?	-3%[46.1 µM]
COc1ccc2c(c1)-c1c(sn(-c3ccc(OC)c(OC)c3)c1=S)C(C)(C)N2	?	0%	-27%	-2%	2.5µM*	?
COc1ccccc1NC(=O)C1Cc2ccccc2CN1C(=O)c1ccco1 (centres undefined)	?	-10%	8%	32µM*	-1%	0%[46.1 µM]
CSc1ccc(C2NN=C(c3ccccc3)S2)cc1 (centres undefined)	2.8µM*	?	?	/	-3%	6.3µM*
Cc1ccc(/C=C/c2onc(C)c2S(=O)(=O)N2CCC(C(=O)Nc3ccc(OC(F)(F)F)cc3)CC2)cc1	/	/	-4%	-1%	/	1%[46.1 µM]
COc1ccc(C(=O)Nc2cc(C(F)(F)F)ccc2-n2cnc3ccccc32)cc1	?	-6%	15%	-2%	5%	0%
Cc1onc(-c2ccccc2)c1C(=O)Nc1ccc(OC(C)C)cc1	/	15%	0.71µM*	3%	-15%	/
CCC(C(=O)OCc1cc(=O)n2nc(C)sc2n1)c1ccccc1 (centres undefined)	/	/	-21%	-6%	/	?
Cc1ccc(S(=O)(=O)N2CCN(C(=O)/C=C/c3ccco3)CC2)cc1	-3%	4%	-18%	50µM*	9%	0%
C=CCC[C@@H](Cc1ccc(F)cc1)C(=O)OC[C@@H](C)NC(=O)[C@@H](CC=C)CC(=O)N[C@H](CO)Cc1ccccc1	/	-5%	40µM*	/	?	/
O=C(c1ccncc1)N1CCC[C@@]2(CCN(Cc3ccccc3)C2)C1	/	/	-8%	/	/	/
C/C(=N\NC(=O)COc1ccc(C(C)(C)C)cc1)c1cc2ccccc2o1	10µM*	11%	-13%	0%	10%	3.2µM*
NC(=O)Nn1c(CCC(=O)O)ccc1-c1ccc(Br)cc1	14%	-4%	0%	14µM*	-11%	25%
Cc1nc(Sc2ccc(Br)cc2)c(C#N)c(C)c1[N+](=O)[O-]	?	-16%	20µM*	-12%	?	?
CCOC(=O)c1c(C)oc2nc(C)nc(NCC3CCN(Cc4ccc(F)cc4)CC3)c12	/	/	-14%	-12%	/	30%[46.1 µM]
CC(C)(C)C1CCc2sc(C(=O)NNC(=O)CCl)cc2C1 (centres undefined)	/	28%	11%	11µM*	?	/
CNC(=O)COC(=O)c1c2c(nc3ccccc13)CCC2	/	10%	-23%	-23%	5%	/
CCN(C(=O)COC(=O)c1ccc([N+](=O)[O-])o1)c1cccc2ccccc12	/	-8%	?	/	10%	/
COc1cc(N(C)C)ccc1C=c1c2ccccc2n2c1cc(-c1ccccc1)[n+]2C	?	?	?	/	10µM*	?
O=C(CCN1CCN(c2ccccc2F)CC1)c1ccc(Br)cc1	1%	32µM*	-23%	0%	8%	-3%
Cc1cccc(NS(=O)(=O)c2cccc(C(=O)N3CCN(c4ccccn4)CC3)c2)c1	?	-13%	19%	1%	/	?
